# Screening results: PubChem, Corson Lab, School of Medicine, Indiana University
# FECH block – inhibitors of human ferrochelatase, primary screen, biochemical, purified FECH, Ni-mesoporphyrin absorbance. 3.3% of 20,000 active. calls only at 10 µM (by protocol). Ni-mesoporphyrin absorbance 550 nm. Ferrochelatase, mitochondrial (Homo sapiens), P22830;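 active = enzyme reaction rate more than 3 SD below the solvent-only control wells on the same plate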;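 note: lower slope than DMSO wells means FECH inhibition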
# Target sequence (P22830 whole entry, looked up): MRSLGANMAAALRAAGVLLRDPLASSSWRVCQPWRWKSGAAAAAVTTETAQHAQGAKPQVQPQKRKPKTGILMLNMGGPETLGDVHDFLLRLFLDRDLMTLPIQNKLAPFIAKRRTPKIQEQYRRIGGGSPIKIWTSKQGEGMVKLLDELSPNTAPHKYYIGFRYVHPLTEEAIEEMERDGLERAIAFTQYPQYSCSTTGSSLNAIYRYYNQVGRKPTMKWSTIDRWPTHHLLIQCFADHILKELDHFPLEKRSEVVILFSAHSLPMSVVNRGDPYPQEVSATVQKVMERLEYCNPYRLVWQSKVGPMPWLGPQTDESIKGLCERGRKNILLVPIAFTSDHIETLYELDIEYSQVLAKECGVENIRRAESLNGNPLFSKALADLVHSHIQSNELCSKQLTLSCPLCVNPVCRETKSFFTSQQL
# The depositor's hits bear a star; i = inactive; + = active, no number. Many of the other results were omitted from the sample, so hits are more common in it than they were.
SMILES,FECH block
Cc1ccc(C(C)NC(=O)CN2CCC(O)(Cn3ccnc3)CC2)cc1 (configuration not stated),i
Cc1cccc(N(Cc2nc3nc(C)cc(C)n3n2)C(=O)COc2ccccc2)c1,+
COc1ccc(Nc2nc(N3CCCC3)nc3c2cnn3-c2ccccc2)cc1,+
COc1cccc(Nc2nc(NCCCO)nc3c2cnn3-c2ccccc2)c1,i
Cc1ccccc1CC(=O)NCCn1c(CCc2ccccc2)nc2cccnc21,i
CCCN(CCC)c1ncc(NS(=O)(=O)c2cc(C)cc(C)c2)cc1C(=O)O,+
COc1cccc(OCC(=O)Nc2cc(C)nn2-c2ncnc3c2cnn3-c2cccc(C)c2C)c1,i
CCC(CC)n1nc(C)cc1NC(=O)C(OC)c1ccccc1 (configuration not stated),i
CC(C)c1cc(=O)n2[nH]c(CNc3cccc(C(F)(F)F)c3)nc2n1,+
CC(=O)Nc1cccc(-c2cnc(N3CCOCC3)nc2-c2ccc(C)cc2)c1,i
CCCc1c(C)nc2ncnn2c1Sc1ccc(NC(=O)c2ccccc2)cc1,i
COc1ccc(N2C(=O)CCS2(=O)=O)cc1S(=O)(=O)Nc1ccccc1OC(C)C,i
COc1ccc(NC(=O)CN2c3ccc(Br)cc3-c3ccccc3S2(=O)=O)cc1,i
CC(C)(C)CNC(=O)c1nc[nH]c1C(=O)N1CCC(Cc2ccccc2)CC1,i
CCOc1ccccc1C(=O)Nc1ccccc1Sc1cc(CC)nc2ncnn12,i
Cc1ccc(NC(=O)CN2CCN(Cc3ccc(F)cc3)S2(=O)=O)cc1C,i
CCCC(=O)Nc1nc2n(n1)C(c1ccc(Cl)cc1)C=C(c1ccc(C)cc1)N2 (configuration not stated),+
O=C1CC(c2cccc3cnccc23)c2ccc(N3CCOC3=O)cc2N1 (configuration not stated),i
O=C(Cc1cccc(F)c1)NCCn1c(CCc2ccccc2)nc2cccnc21,i
Cc1ccc(N2C(=O)CCS2(=O)=O)cc1S(=O)(=O)Nc1ccccc1,+
CCc1ccc(Nc2c(-c3ccc4c(c3)CCCC4)c(=O)c2=O)cc1,i
CN(C/C=C/c1ccccc1)Cc1ncccc1C(=O)O,i
Cc1cc(C)n(CCC(=O)N2CC[C@@H](c3sccc3C)[C@H](O)C2)c(=O)n1,i
O=C(Nc1nc2n(n1)C(c1ccccc1Cl)C=C(c1ccccc1)N2)c1ccccc1 (configuration not stated),i
CC(=O)c1cccc(-c2ccnc3[nH]ccc23)c1,+
SMILES,FECH block
CCN1C(SCC(=O)Nc2cc(Cl)ccc2OC)=NS(=O)(=O)c2ccccc21,i
CS(=O)(=O)N1CCN(c2cc(-c3ccc(F)cc3)ncn2)CC1,+
COc1ccc(S(=O)(=O)NCc2nc3cccnc3n2Cc2ccccc2)cc1,i
CC1(C(=O)NC2CCCC2)Cn2c(cc3ccsc32)C(=O)N1Cc1ccccc1 (configuration not stated),i
O=c1cc(CNc2ccccc2)nc2nc(NCc3ccc(F)cc3)[nH]n12,i
COc1ccc2c(c1)CC(NCCN1N=C(c3ccccc3)CCC1=O)CC2 (configuration not stated),i
Cc1cccc(Cn2c(CNS(=O)(=O)c3ccc(F)cc3)nc3cccnc32)c1,i
CC(=O)Nc1cccc(-c2ccc3[nH]ncc3c2)c1,i
CCOc1ccccc1NC(=O)CN1CCCN(Cc2ccc(OC)cc2)S1(=O)=O,i
Cc1c(C(=O)N2[C@H]3CCNC[C@@H]2CC3)c2cc(O)ccc2n1C,i
O=C(NCc1ccccc1)c1nc[nH]c1C(=O)NCc1cccnc1,i
CN(C)Cc1nnc(C(=O)N2CCC(N(C)C)C2)o1 (configuration not stated),i
CC(C)c1cc(=O)n2[nH]c(CNc3ccc(Br)cc3)nc2n1,+
Cc1ccc(-c2cc(O)c3c(c2)CN(C(=O)CN2CCOC2=O)CCO3)s1,i
CCN1CCN(C(=O)CN2c3ccc(C(C)C)cc3-c3ccccc3S2(=O)=O)CC1,+
CC(C)CC(=O)Nc1nc2n(n1)C(c1ccccc1Cl)C=C(c1ccccc1)N2 (configuration not stated),i
CN(CCNC(=O)c1ccc(CN2C(=O)CCn3nccc32)cc1)Cc1ccccc1,i
Cc1cccn2c(CC(=O)NCc3nncn3C3CCCCC3)cnc12,i
CCCNC(=O)c1nc[nH]c1C(=O)NCc1ccccc1,i
